FLuc counter: inhibits or activates purified firefly luciferase, miR-21 counter-screen | hit rate 6.9% among 360,000 | Potency, µM (highest dose often 57.5 µM), inactives show top-dose activity change, negative = inhibition, hits mostly inhibitors | P08659 | purified FLuc, Km substrates, luminescence inhibition;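 also: plate controls were vehicle for no effect and reference inhibitor for full effect; nearly all actives have a fitted effect of over 55% in size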
Target sequence (P08659 whole entry, looked up): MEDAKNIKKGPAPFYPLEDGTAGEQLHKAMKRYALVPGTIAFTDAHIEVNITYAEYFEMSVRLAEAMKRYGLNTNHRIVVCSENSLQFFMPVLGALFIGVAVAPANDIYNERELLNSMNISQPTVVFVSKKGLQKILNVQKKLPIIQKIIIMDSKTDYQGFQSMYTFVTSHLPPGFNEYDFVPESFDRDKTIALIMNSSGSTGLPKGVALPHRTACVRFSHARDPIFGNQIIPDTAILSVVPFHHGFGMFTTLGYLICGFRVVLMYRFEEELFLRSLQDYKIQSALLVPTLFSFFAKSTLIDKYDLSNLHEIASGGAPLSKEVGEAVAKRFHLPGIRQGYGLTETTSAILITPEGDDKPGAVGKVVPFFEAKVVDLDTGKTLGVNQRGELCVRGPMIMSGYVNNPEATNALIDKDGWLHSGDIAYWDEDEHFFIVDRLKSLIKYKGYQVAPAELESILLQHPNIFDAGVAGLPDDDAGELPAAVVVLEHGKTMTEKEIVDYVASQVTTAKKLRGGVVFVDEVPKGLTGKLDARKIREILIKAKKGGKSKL
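Purified P. pyralis luciferase, 10 nM final, with Km-level 10 uM D-luciferin and 10 uM ATP in 50 mM Tris acetate pH 7.5, 10 mM Mg acetate, 0.01% Tween-20, 0.05% BSA; 6-point qHTS titration about 60 µM downward; luminescence read.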
Rab9 promoter act: activators of Rab9 promoter; Huh7 Rab9 promoter-luciferase reporter, luminescence, 24 h; Potency, µM (doses to about 9.22 µM), inactives show at the highest dose activation, negative = inhibition, most hits filed as activators; hit rate 2.8% among 320,000; also: % of control where 0% means no effect; nearly all actives have a fitted effect of over 60% in size
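Using Huh7 cells stably transfected with Rab9 promoter–luciferase, compounds were incubated 24 h at 37 °C, 5% CO2; luciferase luminescence was read 10 min after reagent addition.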
ELG1 genotoxic: induces genotoxicity in HEK293T cells with luciferase-tagged ELG1; Potency, µM (series often up to 46 µM), for inactives: at the top dose activity change, positive = activation, most hits filed as activators; hit rate 1.3% among 330,000; AID 504466; HEK293T ELG1-luciferase reporter, luminescence, 16 h; also: % of control where 0% means no effect; nearly all actives have a fitted effect of over 60% in size
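Screening used a luciferase reporter fused to human ELG1 in HEK293T cells. Luminescence was read on a CCD plate imager after 16 hr exposure and 30 min ONE-Glo incubation.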
SMN2 splice up: increases expression of the SMN2 splice variant | HEK293 SMN2-luciferase splicing reporter, luminescence, 30-36 h | hit rate 2.8% among 210,000 | Potency, µM (doses to about 46.1 µM), for inactives: top-dose activity change, positive = activation, actives largely listed as activators; also: % of control where 0% means no effect; nearly all actives have a fitted effect of over 55% in size
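HEK293 cells carry an SMN2 […]–luciferase reporter in which exon 7 inclusion puts luciferase in frame. Cells were plated 10-12 h before compound addition, then incubated 30-36 h at 37C. ONE-Glo luminescence was read; sodium butyrate at 4.5 mM final served as control.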
NPC1 promoter act: activators of NPC1 promoter; Huh7 NPC1 promoter luciferase reporter, 24 h; Potency, µM (titrated, usually from 9.22 µM), without a hit: at the top dose activation, actives largely listed as activators; hit rate 2.4% among 320,000; AID 485313; also: % of control where 0% means no effect; nearly all actives have a fitted effect of over 60% in size
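Luciferase expression driven by the NPC1 promoter was measured in stably transfected Huh7 cells after a 24 h compound incubation, using a luciferase reagent and a luminescence read.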
* hit, by the source's call; ? = inconclusive; . = no result given; [ ] = dose if it differs, or a comment. Rows were chosen to be rich in hits. Some 7.5% of all compounds tested hit in one or more screens of this group. Calls follow the shape of the dose curve; as a rule, active = well fitted curve in the direction sought with a large enough effect; inconclusive = small, poorly fitted or top-dose-only effect, or another doubt; inactive = no such curve, though single readings can be large; an effect the other way counts as inactive or inconclusive. Potency is read from the fitted curve at half-maximal effect.

SMILES	FLuc counter	Rab9 promoter act	ELG1 genotoxic	SMN2 splice up	NPC1 promoter act
COc1ccc(C(=O)OCCc2ccc(O)cc2)cc1	6.75µM*	?	13µM*	?	?
COc1ccc(C(CNC(=O)COc2cccc(C)c2)N2CCCC2)cc1 (stereo not given)	0.9%	-2.8%	-0.7%	.	-2.3%
CCOc1ccc(NC(=O)c2cc3ccccc3cc2OC)cc1	5.36µM*	?	?	.	?
O=C(c1cccc(F)c1)N1CCC2(CC1)CN(c1ccccc1)C2	.	.	.	-25.6%	.
COc1ccc(C2=NS(=O)(=O)N(C)C(C(=O)NCc3ccco3)=C2)cc1OC	-3.1%	6.1%	-0.1%	.	-0.4%
O=C(Nc1ccc([N+](=O)[O-])cc1)c1ccccc1F	?	2.82µM*	22.5%	15.8µM*	?
O=C(Nc1ccc([N+](=O)[O-])cc1)C(=O)Nc1cccc(C(=O)O)c1	0.019µM*	?	?	.	?
O=C(NCCC1CCCC1)C1CCC(=O)N(CCCN2CCCC2=O)C1 (stereo not given)	-2.6%	-0.4%	3.1%	.	-2.3%
O=C(CSc1nc2ccccc2s1)c1cc2ccccc2o1	16.9µM*	.	.	-0.2%	.
CCN(CC)S(=O)(=O)c1cccc(NC(=O)CCSc2ccc(Cl)cc2)c1	-2.0%	-1.9%	-6.8%	-32.9%	-2.9%
COc1ccc(N=Cc2sc3ccccc3c2Cl)cc1	4.78µM*	3.7%	9.9%	0.8%	28.0%
O=C(CSc1ccsc1[N+](=O)[O-])NCCc1ccccc1	6.1%	-4.1%	-3.4%	.	-2.2%
COc1ccc(NC(=O)CSc2ccc(-c3sc(C)nc3C)nn2)cc1OC	?	-8.3%	-23.1%	.	1.0%
O=C(O)/C=C\c1cn(-c2ccccc2)nc1-c1cc2ccccc2o1	13.5µM*	-2.0%	8.4%	10.7%	-1.0%
Cc1ccc2c(c1)-c1nc3ccccc3cc1C2=NC1CCCCC1	10.7µM*	3.55µM*	?	6.31µM*	?
Cc1cc(C)cc(NC(=O)C(=O)NCC(c2cccnc2)N2CCc3ccccc3C2)c1 (stereo not given)	-2.3%	.	.	.	.
COc1ccc([C@H]2[C@H](C(=O)C(C)(C)C)N3N=Cc4ccccc4C3C23C(=O)OC(C)(C)OC3=O)cc1 (stereo not given in full)	-9.3%	0.8%	-0.7%	14.1µM*	-0.6%
COc1ccc(NC(=O)Nc2nc3ccccc3s2)cc1	2.39µM*	1.58µM*	?	.	1.78µM*
N#Cc1ccccc1CSc1ccccn1	-9.5%	-3.2%	2.5%	10.8%	-0.4%
COc1cccc(C(=O)Nc2ccccc2N2CCOCC2)c1	-7.0%	-1.2%	-3.9%	?	-0.8%
Cc1ccnc(NC(=O)CNC(=O)c2ccc3ccccc3c2)c1	?	-1.9%	20.6µM*	.	0.3%
COCC(=O)Nc1nnc(-c2ccc(C(C)(C)C)cc2)s1	1.9µM*	0.562µM*	3.66µM*	8.91µM*	1.12µM*
O=C(/C=C/c1cccc(Cl)c1)NCc1cccs1	?	8.1%	1.5%	-2.3%	9.6%
Cc1ccc(OCc2ccc(C#N)cc2)c(C(=O)c2cc(C#N)c(=O)n(C3CC3)c2)c1	0.4%	-1.5%	-4.3%	.	1.3%
OCCC1CN(Cc2nc(-c3ccccc3)cs2)CCN1Cc1ccc(F)cc1 (stereo not given)	-6.8%	-1.4%	-7.9%	.	-5.7%
SMILES	FLuc counter	Rab9 promoter act	ELG1 genotoxic	SMN2 splice up	NPC1 promoter act
O=C(N/N=C/c1ccccc1F)c1csc2c1CCCC2	2.69µM*	1.26µM*	?	8.91µM*	1.12µM*
N=c1oc2cc(O)ccc2cc1C(=O)Nc1ccccn1	?	2.3%	4.4%	-6.5%	0.6%
CC(=O)c1cccc(Nc2nc(-c3cccc([N+](=O)[O-])c3)cs2)c1	-3.8%	21.3%	1.46µM*	11.2µM*	4.6%
Nc1nc2c(s1)CCCCCCCCCC2	-2.3%	-3.2%	-5.6%	.	-1.8%
Cc1[nH]c2ccc(C(=O)O)cc2c1C	-3.8%	-0.2%	6.8%	3.5%	7.5%
Cc1cc(C(=O)Nc2cccc(O)c2)co1	?	11.6%	?	?	12.6%
Cc1ccc2c(COC(=O)c3ccccc3OC(F)F)cc(=O)oc2c1	4.78µM*	1.4%	?	.	2.1%

Bioassay records from PubChem.
